For 21 compounds, growth inhibition, inhibition and period change results are on record in PubChem BioAssay.

A short description of assay [1]: antimalarial activity against Dd2 strain (AID 2302;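 active means growth inhibition above 50% at the single 2 µM test dose, taken to imply half-maximal potency below 2 µM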;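 further: 0% = DMSO untreated growth and 100% = chloroquine plus artemisinin killed control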). As to conditions: P. falciparum Dd2 in RBCs, LDH growth readout, 72 h; at 2 µM; stronger effect = higher value.
Assay [2] in a line: HepG2 cytotoxicity, primary screen, cytotoxicity control for P. falciparum antimalarial project, cell-based, ATP luminescence (AID 2303;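 active means inhibition above 50%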;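 further: 0% = DMSO wells and 100% = digitonin-killed cells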). Conditions: HepG2 viability, 24-48 h, at 10 µM, stronger effect = higher value.
Assay [3] concerns the target L-lactate dehydrogenase (Plasmodium falciparum (isolate CDC / Honduras)) (UniProt Q27743). The experiment in a line: PfLDH activity inhibition – cell lysate, 3D7 strain, counter-screen for P. falciparum growth inhibition project (AID 2304).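 Further: 0% = vehicle and 100% = reference inhibitor.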 As to conditions: P. falciparum 3D7 crude extract, LDH APAD/NBT absorbance; at 2 µM; stronger effect = higher value. A general note: A counterscreen serves to expose hits that act by an unwanted route or on another target.

A short description of assay [4]: inhibition of 3D7 malaria parasite growth – strain 3D7 (AID 2306).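 Further: 0% = DMSO wells and 100% = chloroquine plus artemisinin control wells.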 As to conditions: P. falciparum 3D7 erythrocytic growth, LDH absorbance, 72 h; at 2 µM; stronger effect = higher value.
Assay [5] is described as follows: circadian clock period modulators, cell-based, LOPAC library, luminescence reporter (AID 2774).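 Further: values are relative to mean of DMSO wells on each plate.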 As to conditions: circadian reporter cells, at 7 µM, actives lie on both sides.

Molecules are shown by their SMILES. Where “and” joins values, the source holds several entries; their conditions need not be identical. Equal values may be shown once. Unmarked numbers belong to inactive results. Calls of active or inactive are those of the source. Unless noted, how the calls were made is not given here.

L-lactate dehydrogenase (Plasmodium falciparum (isolate CDC / Honduras)), sequence (Q27743 whole entry, looked up): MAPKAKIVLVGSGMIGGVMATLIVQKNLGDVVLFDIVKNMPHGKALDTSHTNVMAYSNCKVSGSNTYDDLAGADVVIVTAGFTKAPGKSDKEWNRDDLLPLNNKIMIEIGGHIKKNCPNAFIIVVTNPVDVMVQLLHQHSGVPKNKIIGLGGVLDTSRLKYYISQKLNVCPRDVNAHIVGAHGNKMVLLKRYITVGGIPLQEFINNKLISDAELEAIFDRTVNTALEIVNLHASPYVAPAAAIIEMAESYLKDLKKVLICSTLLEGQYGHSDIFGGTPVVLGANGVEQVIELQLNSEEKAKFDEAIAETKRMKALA

In general, inhibition refers to the relative decrease from the control value, in per cent. Take `COc1cc(C=C(C2=NC(=O)CS2)c2nc3cccnc3n2C)ccc1O`: the growth inhibition in assay [1] is 48%; in assay [4], 89% (active). Besides, the inhibition was 7% in assay [2] and -7% in assay [3].

Take `CCC[C@@H]([C@@H](CC1CCCCC1)C(=O)N[C@H](C(=O)Nc1ccccn1)[C@H](C)CC)N(O)C=O`: the values for the growth inhibition in assay [1] and in assay [4] were 87% (active) and 96% (active), respectively. For the same compound, the inhibition in assay [2] is 24%; in assay [3], 2%.

In the case of `Oc1ccc2ccccc2c1C=NNc1nc(Nc2ccccc2)nc(N2CCOCC2)n1`, the growth inhibition is 49% in assay [1] and 100% (active) in assay [4]. The inhibition in assay [2] was 66% (active); in assay [3] it was -5%.

Consider `Oc1c(C=Nn2cnnc2)sc2ccccc12`, for which the growth inhibition in assay [1] is 68% (active); in assay [4], 93% (active). Further, the inhibition in assay [2] is -4%; in assay [3], 0%.

With `N=C(N)c1ccc(C=Cc2ccc(C(=N)N)cc2O)cc1`, the values for the growth inhibition in assay [1] and in assay [4] were 80% (active) and 92% (active), respectively. The inhibition is 10% in assay [2] and 4% in assay [3].

`O=C(Nc1cccc(-c2nn3ccccc3c2-c2ccnc(Nc3ccc(-c4cc[nH]n4)cc3)n2)c1)c1c(F)cccc1F`: the growth inhibition in assay [1] and in assay [4] was 98% (active) throughout. Besides, the inhibition is 68% (active) in assay [2] and 5% in assay [3].

On to `C=CC[C@H](C[C@H](O)[C@H](Cc1ccccc1)NC(=O)c1ccc(-n2cccn2)cc1)C(=O)NC1CCCCC1`, for which the growth inhibition was 0% in assay [1] and 96% (active) in assay [4]. Besides, the inhibition in assay [2] and in assay [3] was 1% each time.

Consider `COc1ccc(Nc2nc(NN=Cc3cc(Cl)ccc3O)nc(Nc3ccccc3)n2)cc1`, for which the growth inhibition in assay [1] was 10%; in assay [4], 100% (active). Moreover, the figures for the inhibition in assay [2] and in assay [3] were 55% (active) and 0%, respectively.

As to `COc1ccc(Nc2nc(NN=Cc3ccc(O)cc3)nc(Nc3ccc([N+](=O)[O-])cc3)n2)cc1`, the growth inhibition in assay [1] was 16%; in assay [4] it was 93% (active). Besides, the inhibition in assay [2] was -1%; in assay [3] it was 0%.

In the case of `c1cc2nc(CCCCc3nc4ccc(C5=N[C@H]6CCCC[C@H]6N5)cc4[nH]3)[nH]c2cc1C1=N[C@H]2CCCC[C@H]2N1`, the growth inhibition in assay [1] was 88% (active); in assay [4], 90% (active). The inhibition in assay [2] is 5%; in assay [3], 6%.

On to `Cc1cc(-c2cc(-c3ccc(OCCN(C)C)cc3)[nH]c2-c2ccc3c(c2)CCC3=NO)ccn1`, for which the growth inhibition in assay [1] is 92% (active); in assay [4], 100% (active). Moreover, the inhibition is -13% in assay [2] and -3% in assay [3].

Consider `COc1ccc2nccc([C@@H](O)CN3CC[C@H](NCc4nc5c(cc4Cl)SCC(=O)N5)[C@H](F)C3)c2c1`, for which the growth inhibition is 94% (active) and 100% (active) in assay [1]; 94% (active) and 99% (active) in assay [4]. Moreover, the inhibition is 10% and 20% in assay [2]; -3% and 1% in assay [3].

For `C[C@@H]([C@@H](CCCc1ccc(Cl)cc1)C(=O)N[C@H](C(=O)Nc1cccnc1)C(C)(C)C)N(O)C=O`, the growth inhibition in assay [1] is 99% (active); in assay [4], 100% (active). Further, the values for the inhibition in assay [2] and in assay [3] were 7% and 1%, respectively.

Regarding `COc1cc(-c2nc(-c3ccc4c(c3)CCC4=NO)c(-c3ccncc3)[nH]2)ccc1OCCN1CCN(C)CC1`, the growth inhibition is 77% (active) in assay [1] and 99% (active) in assay [4]. In addition, the inhibition in assay [2] is 53% (active); in assay [3], 3%.

With `O=C(NN=Cc1nc2ccccc2[nH]1)c1cccc([N+](=O)[O-])c1`, the figures for the growth inhibition in assay [1] and in assay [4] were 82% (active) and 99% (active), respectively. Also, the inhibition in assay [2] was -3%; in assay [3] it was 2%.

`CC1CCC(C[C@@H](C(=O)N[C@@H](CCC(=O)N2CCCCC2)C(=O)Nc2nccs2)[C@H](C(C)C)N(O)C=O)CC1` (stereo partly specified): the growth inhibition in assay [1] is 70% (active); in assay [4], 87% (active). Further, the values for the inhibition in assay [2] and in assay [3] were 38% and 7%, respectively.

In the case of `Oc1cccc(-c2nc(-c3ccccc3)c(-c3ccc4oc5ccc(-c6[nH]c(-c7cccc(O)c7)nc6-c6ccccc6)cc5c4c3)[nH]2)c1`, the growth inhibition in assay [1] is 35%; in assay [4], 91% (active). Besides, the inhibition was 30% in assay [2] and 4% in assay [3].

In the case of `CC[C@H](C)[C@H](NC(=O)[C@H](CC1CCCCC1)[C@H](CC)N(O)C=O)C(=O)Nc1ccccn1`, the growth inhibition was 95% (active) in assay [1] and 96% (active) in assay [4]. In addition, the inhibition in assay [2] is 14%; in assay [3], -1%.

With `C=CC[C@H](C[C@H](O)[C@H](Cc1ccccc1)NC(=O)c1ccc(-c2cccnn2)cc1)C(=O)NC1CCCCC1`, the results for the growth inhibition in assay [1] and in assay [4] were -1% and 83% (active), respectively. The inhibition in assay [2] was 2%; in assay [3], 4%.

For `CC(C)[C@@H]1NC(=O)[C@H](CCCCN)NC(=O)[C@@H](Cc2c[nH]c3ccccc23)NC(=O)[C@H](Cc2ccc(O)cc2)NC(=O)[C@H](C)N(C)C(=O)[C@H](Cc2ccccc2)NC1=O`, in assay [5], the period change is -0.2 h.

For the compound `CCCCCC(C)C(C)c1cc(O)c2c(c1)OC(C)(C)CC2=Cc1ccncc1` (stereo unspecified), the growth inhibition was 78% (active) in assay [1] and 100% (active) in assay [4]. The inhibition is -8% in assay [2] and 2% in assay [3].
